Measurements reported in PubChem BioAssay (Tox21).
Results filed as inconclusive are left out. A call without a number means that no potency is given here. The source made the active and inactive calls. Calls come from the whole dose curve; as a rule, active = well fitted inhibition curve with a large enough effect in the repeat runs; inconclusive = weak or mixed curves, or effect the other way; inactive = no such curve, though single readings can be large or run the other way.

Target: Nuclear receptor subfamily 1 group I member 3 (Homo sapiens) (UniProt Q14994)
Sequence (Q14994 whole entry, looked up): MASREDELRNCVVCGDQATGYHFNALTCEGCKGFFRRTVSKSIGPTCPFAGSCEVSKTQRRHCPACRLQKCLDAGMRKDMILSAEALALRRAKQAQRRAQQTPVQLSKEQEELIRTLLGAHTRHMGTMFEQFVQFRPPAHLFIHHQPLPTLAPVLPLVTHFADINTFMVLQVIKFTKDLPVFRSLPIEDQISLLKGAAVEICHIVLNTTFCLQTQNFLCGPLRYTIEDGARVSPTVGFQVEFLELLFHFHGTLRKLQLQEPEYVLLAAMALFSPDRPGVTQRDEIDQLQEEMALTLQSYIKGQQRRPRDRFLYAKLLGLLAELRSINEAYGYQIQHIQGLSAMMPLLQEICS
Test: qHTS assay to identify small molecule antagonists of the constitutive androstane receptor (CAR) signaling pathway (AID 1224838);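 note: HepG2 cells stably expressing hCAR with CYP2B6 luciferase reporter stimulated by CITCO; nearly all actives have a fitted effect of over 40% in size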
Conditions: HepG2-CYP2B6-hCAR luciferase, CITCO-stimulated, 24 h; series mostly up to 92.4 µM
Source text: U.S. Tox21 Program National Center for Advancing Translational Sciences [NCATS] NIH Chemical Genomics Center [NCGC] U.S. Environmental Protection Agency [EPA] National Institutes of Environmental Health Sciences [NIEHS] National Toxicology Program [NTP] U.S. Food and Drug Administration [FDA] Tox21 Assay Overview: The constitutive androstane receptor (CAR) is a nuclear receptor which regulates multiple drug metabolizing enzymes (DMEs) and transporters. Activating CAR will generally increase the transcription and subsequent translation of CYP2B6 and CYP3A4. These two DMEs represent about 50% of the drug metabolizing potential in the body. When CAR is deactivated, the metabolizing potential in the body will decrease, subsequently increasing the toxicity in the body or lowering the therapeutic potential of a pro-drug. Recently, there have also been studies performed indicating CARs role in energy metabolism and cancer therapy. Therefore, inhibiting CARs activity could have a potential effect on diabetes and cancer. Identifying environmental toxins and compounds which modulate CAR, through the use of the Tox21 10K compound collection, will be an important step in determining the toxicity and potential therapeutic effects these factors will have on the human body.
Tox21 Assay Protocol Summary: A double-stable (hCAR and CYP2B6-2.2kb) transfected cell line, derived from human hepatoma (HepG2) cells, was utilized for the duration of the quantitative high-throughput screens. The HepG2-CYP2B6-hCAR cells suspended in DMEM culture medium supplemented with 10% FBS, 5 ug/mL blasticidin, 0.5 mg/mL geneticin, 100 U/mL penicillin and 100 ug/mL streptomycin were dispensed at 2500 cells/4 uL/well in 1536-well white solid bottom plates using a Multidrop Combi. After the assay plates were incubated at 37 C/5% CO2 for 4 hrs, 23 nL of compounds at 15 concentrations (from 5-48 columns) or positive control (from 1 to 4 columns) were transferred to the assay plates using a Pintool station. One uL of CITCO, was added using a Flying Reagent Dispenser to generate a final concentration of 50 nM CITCO inside each well. After a 24 hr incubation period at 37 C/5% CO2, four uL of ONE-Glo reagent was added into the assay plates using a Flying Reagent Dispenser. After a 30 min incubation period at room temperature, the luminescence intensity in the assay plates was measured using a ViewLux plate reader.
Potency is the fitted concentration of half-maximal effect.

| SMILES | Potency |
| --- | --- |
| COC(=O)c1cncn1C(C)c1ccccc1 (stereo not given) | inactive |
| O=[N+]([O-])c1ccccc1CCl | inactive |
| CN1C[C@H](CNC(=O)OCc2ccccc2)C[C@@H]2c3cccc4c3c(cn4C)C[C@H]21 | inactive |
| NC(=O)C(Cl)(Cl)Cl | inactive |
| CN(N=O)c1ccc([N+](=O)[O-])cc1 | inactive |
| CCOP(=O)(OCC)Oc1ccc([N+](=O)[O-])cc1 | inactive |
| O=C(CBr)c1ccccc1 | inactive |
| Cn1sc(Cl)cc1=O | inactive |
| COC(=O)C(C)N(C(=O)Cc1ccccc1)c1c(C)cccc1C (stereo not given) | inactive |
| CCOc1ccc(C(C)(C)COCc2cccc(Oc3ccccc3)c2)cc1 | inactive |
| CCCN(CC1CC1)c1c([N+](=O)[O-])cc(C(F)(F)F)cc1[N+](=O)[O-] | inactive |
| COP(=S)(OC)Oc1cc(Cl)c(I)cc1Cl | inactive |
| O=C(O)CC(Cl)C(=O)O (stereo not given) | inactive |
| O=C=Nc1ccc(Cl)cc1 | inactive |
| O=C(N[C@H](c1ccccc1)[C@@H]1CN2CCC1CC2)c1c(Cl)ccc(C(F)(F)F)c1Cl | 13.9 µM (active) |
| Nc1ccc([N+](=O)[O-])cc1[N+](=O)[O-] | inactive |
| CCOc1nc(F)cc2nc(S(=O)(=O)Nc3c(Cl)cccc3Cl)nn12 | inactive |
| CCBr | inactive |
| CCC(C)(NC(=O)c1cc(Cl)c(C)c(Cl)c1)C(=O)CCl (stereo not given) | 48.9 µM (active) |
| BrCC(Br)C1CCC(Br)C(Br)C1 (stereo not given) | inactive |

| SMILES | Potency |
| --- | --- |
| Cc1ccccc1C(=O)Nc1cccc(OC(C)C)c1 | inactive |
| CC(O)(CS(=O)(=O)c1ccc(F)cc1)C(=O)Nc1ccc(C#N)c(C(F)(F)F)c1 (stereo not given) | inactive |
| II | inactive |
| C#CCOC(C(=O)OCCN(C)C)(c1ccccc1)c1ccccc1 | inactive |
| CC(=O)C(C)(C)C | inactive |
| CCOP(O)OCC | inactive |
| COc1cc(CC(C)N)cc2c1OCO2 (stereo not given) | inactive |
| IC(I)=C(I)I | 12.2 µM (active) |
| [CH3][Sn]([CH3])([Cl])[Cl] | inactive |
| O=C(O)COc1ccc(Cl)cc1 | inactive |
| CCCCc1c(C)nc(NCC)nc1OS(=O)(=O)N(C)C | inactive |
| Sc1ccccc1Cl | inactive |
| N#CCC#N | 61.1 µM (active) |
| C=COC(C)=O | inactive |
| O=C(NCc1cccnc1)Nc1ccc([N+](=O)[O-])cc1 | inactive |
| Clc1cccc2ccccc12 | inactive |
| CCOP(=S)(Oc1ccc([N+](=O)[O-])cc1)c1ccccc1 (stereo not given) | inactive |
| CCOP(=S)(OCC)Oc1cc(Cl)c(Br)cc1Cl | inactive |
| O=C(OC1CCCCC1)c1ccccc1C(=O)OC1CCCCC1 | inactive |
| COC(C)(C)CCC[C@H](C)C/C=C/C(C)=C/C(=O)OC(C)C | inactive |
